KinaseGlo FLuc = blocks Kinase-Glo luciferase, a counter-screen artifact; Kinase-Glo luciferase, ATP luminescence, 8 min; Potency, µM (doses to about 38.3 µM), for the others: top-dose activity change, negative = inhibition, most hits filed as inhibitors; actives 0.28% (n = 200,000); Q27757; active means well fitted curve in the direction sought with a large enough effect; inconclusive means small, poorly fitted or top-dose-only effect, or another doubt; inactive means no such curve, though single readings can be large; an effect the other way counts as inactive or inconclusive; further: nearly all actives have a fitted effect of over 60% in size
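Compound is pinned into ATP-containing buffer (10 uM ATP, imidazole pH 7.2, 7 mM MgCl2). Kinase-Glo luciferase reagent is then added. Light output is recorded following an 8-min room-temperature incubation.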
ALDH1A1 inh = inhibitors of human aldehyde dehydrogenase 1A1 | Purified ALDH1A1, NADH fluorescence, propionaldehyde substrate | P00352 | actives 7.3% (n = 220,000) | AID 1030 | Potency, µM (doses to about 75.3 µM), for inactives: at the top dose activity, negative = inhibition, most hits filed as inhibitors;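 further: plate controls were no enzyme wells and a reference inhibitor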
Target sequence (P00352 whole entry, looked up): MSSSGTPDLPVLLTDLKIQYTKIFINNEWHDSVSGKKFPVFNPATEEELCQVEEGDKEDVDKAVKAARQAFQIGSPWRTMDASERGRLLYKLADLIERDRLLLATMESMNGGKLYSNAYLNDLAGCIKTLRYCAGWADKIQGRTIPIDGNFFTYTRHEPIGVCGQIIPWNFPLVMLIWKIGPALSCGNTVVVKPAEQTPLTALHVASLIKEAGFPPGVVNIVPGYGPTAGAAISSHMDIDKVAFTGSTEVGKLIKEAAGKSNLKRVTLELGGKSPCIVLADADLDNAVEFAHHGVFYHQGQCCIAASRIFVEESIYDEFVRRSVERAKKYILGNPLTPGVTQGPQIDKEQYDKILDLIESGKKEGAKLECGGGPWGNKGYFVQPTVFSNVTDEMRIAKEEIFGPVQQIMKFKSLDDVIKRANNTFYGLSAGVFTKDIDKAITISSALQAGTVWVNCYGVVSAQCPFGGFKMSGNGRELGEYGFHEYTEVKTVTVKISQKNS
Lamin A splicing = LMNA splicing modulation. HeLa LMNA splicing GFP/RFP minigene ratio, 48 h. Potency, µM (top dose mostly 46.1 µM), for the others: top-dose ratio change, negative = inhibition, usual class: inhibitors. actives 0.01% (n = 200,000); active means well fitted inhibition curve with a large enough effect in the signal ratio, with a control signal flat, not every such curve was filed as active; inconclusive means small, poorly fitted or top-dose-only effect, or effect the other way, or a change in a side signal; the % refers to the signal ratio
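S3 HeLa cells stably expressing lamin A-EGFP splicing minigene plus DsRed2, 600 cells/well, 48 h compound exposure at 37C. Laser-scanning cytometry; analysed as GFP (500-530 nm)/RFP (575-640 nm) total intensity ratio; 0.5% DMSO vehicle.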
HPGD inh = blocks human HPGD enzyme activity; P15428; purified HPGD, NADH fluorescence kinetic, PGE2 substrate; Potency, µM, without a hit: top-dose activity change, negative = inhibition, most hits filed as inhibitors; actives 4.3% (n = 150,000); AID 894
Target sequence (P15428 whole entry, looked up): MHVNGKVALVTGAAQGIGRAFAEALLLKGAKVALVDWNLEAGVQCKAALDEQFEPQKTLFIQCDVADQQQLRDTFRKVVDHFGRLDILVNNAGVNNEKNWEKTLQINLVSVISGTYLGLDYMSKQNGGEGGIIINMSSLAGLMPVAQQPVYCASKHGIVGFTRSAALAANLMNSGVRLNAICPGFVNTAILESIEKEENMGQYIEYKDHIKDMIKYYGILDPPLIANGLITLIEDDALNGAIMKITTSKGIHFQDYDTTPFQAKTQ
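NADH formation kinetics: reaction with 30 uM PGE2 and 1 mM NAD+ (final), 20 nM enzyme, Tris-HCl pH 8 with Tween 20, after 15 min compound preincubation at room temperature. Fluorescence change, last versus first of five reads.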
IMPase Li inh = IMPase inhibition in cells with lithium potentiation; CHO-M1 cells, IP1 TR-FRET (IP-One), carbachol + lithium; Potency, µM (doses to about 59.4 µM), for inactives: at the highest dose activity, negative = IMPase inhibition, hits mostly inhibitors; actives 0.35% (n = 210,000); active means well fitted curve in the direction sought with a large enough effect; inconclusive means small, poorly fitted or top-dose-only effect, or another doubt; inactive means no such curve, though single readings can be large; an effect the other way counts as inactive or inconclusive;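 further: IP1 builds up when IMPase is blocked and the TR-FRET signal falls; plate controls were basal vehicle for no effect and high inhibitor control for full effect; nearly all actives have a fitted effect of over 50% in size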
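Readout is a homogeneous TR-FRET IP1 immunoassay (Ex 320, Em 665 and 620), where raised cytosolic IP1 lowers signal. Cells were CHO-M1 treated 30 min at 37C with test compounds plus a little lithium; AC50 values came from Hill-equation fitting.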
* marks the source's active call; other numbers are inactive results; ? = inconclusive; . = not tested or not shown; [ ] = dose if it differs, or a comment. Most compounds without a hit are left out; they make up all but 9% or so of the library. Unless noted, the call rests on the fitted dose curve; in most records, active means well fitted inhibition curve with a large enough effect (not every such curve was filed as active); inconclusive means small, poorly fitted or top-dose-only effect, or another doubt; inactive means no such curve, though single readings can be large or run the other way. Unless noted, on the % scale 0 is the no-effect control and ±100 the full control effect; potency means the concentration at half of the fitted maximal effect.

SMILES	KinaseGlo FLuc	ALDH1A1 inh	Lamin A splicing	HPGD inh	IMPase Li inh
O=C(NCCC1=CCCCC1)C1CCN(C(=O)N2CCOc3ccc(Cl)cc32)CC1	.	.	-7%[46 µM]	.	.
O=C(CC1(O)C(=O)c2ccccc2C1=O)c1ccccc1	0%	?	-1%	-13%	-1%
Cn1cnnc1Sc1nc2ccccc2nc1NS(=O)(=O)c1ccccc1	-2%	6%	-1%	-18%	-19%[38.3 µM]
CC(C)C1O[C@H](/C=C\c2ccccc2)OCC1(C)C (stereo partly drawn)	-6%[7.66 µM]	?	.	-12%	-11%
O=C1N=C(N2CCOCC2)S/C1=C/c1cccs1	-5%	0%	-1%	-14%	-8%[38.3 µM]
O=[N+]([O-])c1ccc(NCCCNS(=O)(=O)c2ccccc2)cc1	0%	18µM*	7%[46 µM]	.	13%
Cc1cc(C)cc(-n2c(C)cc(C=C(C#N)C#N)c2C)c1	-9%	1%	6%	-15%	10µM*
CCN1CCc2c(sc(NC(=S)NC(=O)c3ccc(Cl)cc3)c2C(N)=O)C1	.	10µM*	.	.	.
Fc1cccc(Cl)c1-c1nnc2ccc(C(F)(F)F)cn12	1%	-7%	.	.	2%
CC/C(=N/NC(=O)CNc1ccc(Cl)cc1C)c1ccccc1	1%	0%	.	.	-7%
COc1ccc(C(=O)CN2CCN(c3ccc(F)cc3)CC2)cc1OC	2%	13µM*	4%	-1%	4%[38.3 µM]
COc1ccc2nc(COC(=O)c3cccc([N+](=O)[O-])c3)c(C(C)=O)[n+]([O-])c2c1	.	-6%	.	.	.
COc1ncc2nc(CCc3ccccc3)c(=O)n(C3CC3)c2n1	-3%	19µM*	.	-20%	5%
CN(C(=O)CO/N=C/c1ccc(OC(F)F)cc1)C1CCS(=O)(=O)C1 (stereo not drawn)	0%	8%	4%[46 µM]	.	-3%
CCC(=O)OC1=CN(Cc2ccccc2)S(=O)(=O)c2ccccc21	.	.	-8%[46 µM]	.	.
CCOc1ccc(N(CC(=O)Nc2ccc(OC)cc2)S(C)(=O)=O)cc1	-4%	18µM*	0%	-10%	-11%[38.3 µM]
Cc1cc(O)c2c(-c3ccccc3)cc(=O)oc2c1	3%	?	-6%	-14%	34%[38.3 µM]
Cn1c(=O)n(C)c2cc([N+](=O)[O-])c(N3CCN(C(=O)c4cccc(F)c4)CC3)cc21	0%	?	8%[46 µM]	.	12%
O=S(=O)(N/N=C/c1c(F)cccc1Cl)c1ccccc1	3%	6.3µM*	-2%	-8%	23%[38.3 µM]
N#C/C(=C\c1cccc([N+](=O)[O-])c1)C(=O)NCc1cccnc1	4%	-5%	-14%	?	2%
[O-]/C(=C(\C(=S)NCc1ccccc1)[n+]1ccccc1)c1ccc(Cl)s1	6%	18µM*	.	.	-2%
O=[N+]([O-])c1cccc(/C=N/n2c(COc3ccccc3)n[nH]c2=S)c1	5%	?	-2%[0.0737 µM]	4µM*	32%[38.3 µM]
O=C1C2C(C(=O)N1/N=C/c1cccc([N+](=O)[O-])c1)C1C=CC2C12CC2 (stereo not drawn)	-9%	16µM*	4%	16µM*	5%
CC(C)(C)c1ccc(C(=O)C=[N+]=[N-])cc1	-3%	6.3µM*	0%	-22%	25%[38.3 µM]
N=C1S/C(=C\c2cn[nH]c2-c2ccc(F)cc2)C(=O)N1c1ccccc1F	-3%	4%	-24%	13µM*	2%
SMILES	KinaseGlo FLuc	ALDH1A1 inh	Lamin A splicing	HPGD inh	IMPase Li inh
Cc1noc(C)c1COC(=O)c1cccc(N(C)C)c1	-2%	-2%	?	.	20%
C=CCc1cc(Cl)ccc1OCCNCCN1CCOCC1	-7%	?	-3%[46 µM]	.	23%
C[C@H]1[C@H](C)CC[C@]2(C(=O)O)CC[C@]3(C)C(=CCC4[C@@]5(C)CC[C@H](O)C(C)(C)[C@@H]5CC[C@]43C)[C@H]12 (stereo partly drawn)	0%	-2%	.	-2%	20%
COc1ccc(OC)c2sc(N3CCc4ccccc4C3)nc12	1%	?	-22%[46 µM]	.	5%
CCCn1c(SCC(=O)Nc2sc(C)c(C)c2C#N)nnc1C(C)C	.	2.8µM*	-6%	.	.
COc1ccc(S(=O)(=O)N2CCOCC2)cc1NC(=O)CCc1c[nH]c2ccccc12	5%	14µM*	-18%[46 µM]	.	1%
CC1(C)Cc2c(c(-c3ccco3)nc3n[nH]c(N)c23)CO1	-4%	25µM*	?	?	-11%[38.3 µM]
O=C(NCc1ccco1)C1CC2CCC1C2 (stereo not drawn)	2%	-5%	4%	16µM*	13%[38.3 µM]
CCc1ccccc1NC(=O)CSc1nnc([C@H](CCSC)NC(=O)OC(C)(C)C)o1	12%	22µM*	-5%	-18%	19%[38.3 µM]
CCc1nc(SCc2ccc(F)cc2)[nH]c(=O)c1C#N	-2%	32µM*	?	4.5µM*	16%
CCOC(=O)C[C@@H](C(=O)OCC)[C@@H]1CCCCC1=O	.	0%[13.5 µM]	.	.	.
COc1ccc(CC(N)C(=O)N[C@H]2[C@@H](O)[C@H](n3cnc4c(N(C)C)ncnc43)O[C@@H]2CO)cc1 (stereo partly drawn)	1%[39.9 µM]	-5%	.	-5%	-5%
O=C(Oc1oc(-c2ccco2)nc1C=Nc1ccccc1)c1ccoc1	-5%	?	9%	5µM*	4%[38.3 µM]
C=CCc1ccccc1OCC(O)CN1CCN(C(=O)OCC)CC1 (stereo not drawn)	-1%	20µM*	?	-16%	14%[38.3 µM]
CC(NC(=O)c1ccccc1NC(=O)c1ccco1)c1ccccc1 (stereo not drawn)	4%	-8%	6%	-6%	-7%
O=C(NN=C1CCCCCC1)C(=O)Nc1cccc(Br)c1	0%	?	-16%	-5%	-5%
COc1ccc(CCn2c(N3CCN(C)CC3)nc3c2c(=O)[nH]c(=O)n3C)cc1	4%	-4%	-3%	-10%	16%[38.3 µM]
Cc1ccc(S(=O)(=O)c2cc(OC(=O)c3ccco3)ccc2OC(=O)c2ccco2)cc1	-1%	0%	-14%	-15%	-1%
CCN(C(=O)CCc1nc(-c2ccc(OC)cc2)no1)c1cc(OC)ccc1OC	-4%	-14%	?	14µM*	53%[38.3 µM]
CC1(C)CC(=O)C(C(N)=NC(=O)c2ccccc2)=C(O)C1	-1%	10µM*	.	.	12%
COC(=O)c1c(NC(=O)c2ccccc2)sc(C(N)=O)c1C	-1%	?	?	.	?
CC(C)(C)NC(=O)C(c1ccncc1)N(C(=O)Cn1nnc(-c2ccc(F)cc2)n1)c1ccccc1 (stereo not drawn)	2%	3.2µM*	.	.	2%
Cn1c(=O)c2c(n3cnnc13)-c1ccccc1CC21CCCC1	4%	11µM*	?	-11%	-5%
CCn1c2ccccc2c2cc(NC(=O)CSc3nccc(=O)[nH]3)ccc21	4%	?	-15%[46 µM]	.	-3%
CCCCOc1ccc(-c2c(C#N)c(N)nc(SCC(N)=O)c2C#N)cc1	1%	?	3%	28µM*	-1%
CC(=O)C1=C(C)NC2(O)c3ccccc3C(=O)C12O (stereo not drawn)	1%	11µM*	.	.	-3%
Cn1c(N)c(C(=O)COC(=O)CC(NC(=O)c2ccccc2Cl)c2ccccc2)c(=O)n(C)c1=O (stereo not drawn)	-2%	?	.	.	5%

Assay outcomes: PubChem, National Center for Advancing Translational Sciences (NCATS)
